Test results reported in PubChem BioAssay (NCATS).
Several values for one entry are separate records, joined by “and”; a condition that tells them apart may be missing. Identical values can stand only once. Results filed as inconclusive are left out. Activity calls are given as the source filed them. Unless noted, calls come from the whole dose curve.

Legend:
[1] = Cell Viability - BJ (AID 421); conditions: BJ fibroblast viability, qHTS;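 note: potency is the fitted concentration of half-maximal effect; cells exposed to compound for 40 hours at 37 °C before readout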
Summary of the method: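 Quantitative HTS: ATP depletion in BJ cells after 40 hr compound exposure in complete culture medium, detected with CellTiter-Glo; AC50 from standard Hill fits.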

[2] = Cell Viability - Jurkat (AID 426;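 active = dose-dependent loss of cell ATP signal giving a full or clear fitted curve, ranked by lower potency value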;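 note: potency is the fitted concentration of half-maximal effect; cells exposed to compound for 40 hours at 37 °C before ATP read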); conditions: qHTS
Summary of the method: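 Cells of the human T-cell leukemia line Jurkat (E6-1) are seeded at 5000 per well, treated with compound across a concentration range for 40 hours at 37 °C, then lysed with CellTiter-Glo; luminescence reports ATP.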

[3] = Cell Viability - Hek293 (AID 427;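 active = compounds whose dose-response curve shows a full or clear partial loss of cell viability, called from curve shape rather than a numeric limit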;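 note: potency is the fitted concentration of half-maximal effect; cells exposed to compound for 40 hours at 37 °C before reading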); conditions: qHTS
Summary of the method: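 AC50 values derive from Hill-modelled concentration-response of ATP-based luminescence, normalized between DMSO-only and 100 uM tamoxifen controls. Cells were exposed in complete culture medium for 40 hr at 37 °C before detection.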

[4] = Cell Viability - HepG2 (AID 433); conditions: qHTS;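 note: potency is the fitted concentration of half-maximal effect; potency for ATP loss meaning cytotoxicity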
Summary of the method: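 Cytotoxicity read as ATP loss (CellTiter-Glo luminescence) after 40 hr compound exposure of HepG2, 1500 cells/well, 37 °C. AC50 by Hill equation; 0% set by DMSO, 100% inhibition by 100 uM tamoxifen.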

[5] = Cell Viability - MRC5 (AID 434); conditions: MRC5 lung fibroblast viability, qHTS;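 note: potency is the fitted concentration of half-maximal effect; potency reflects cytotoxicity seen as loss of intracellular ATP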
Summary of the method: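 ATP luminescence read-out (CellTiter-Glo, 20 min RT) after 40 hr, 37 °C compound exposure of 1500 MRC5 cells/well. Data normalized to DMSO (basal) and 100 uM tamoxifen (100% inhibition); AC50 from standard Hill equation.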

[6] = Cell Viability - SK-N-SH (AID 435); conditions: SK-N-SH neuroblastoma cell viability qHTS; note: potency is the fitted concentration of half-maximal effect
Summary of the method: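 qHTS cytotoxicity: CellTiter-Glo ATP luminescence after 40 h compound exposure of human neuroblastoma SK-N-SH cells at 37 °C. AC50 derived by Hill-equation fitting, with DMSO as basal and 100 uM tamoxifen as full inhibition.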

[7] = target: Cytochrome P450 1A2 (Homo sapiens) (UniProt P05177); assay: p450-cyp1a2 (AID 410); conditions: recombinant CYP1A2, luciferin-ME demethylation, luminescence; series mostly up to 57 µM;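 note: -100% = full effect of reference inhibitor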
Summary of the method: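 O-Demethylation of luciferin 6' methyl ether by human CYP1A2 is monitored as luciferase luminescence. Substrate sits at Km (100uM); enzyme is 20nM. Values are scaled to 57 uM furafylline as maximal inhibition.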

[8] = NFAT Signaling Pathway (AID 444; active = well fitted curve in either direction with a large enough effect, not every such curve was filed as active;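 note: carbachol stimulus at about its EC50 of 1 µM final; % is set by controls: 0 for no effect and ±100 for the full control effect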); conditions: Jurkat NFAT-bla M1, carbachol, beta-lactamase ratio, 5 h; at 38 µM (top of the series) unless noted
Summary of the method: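 Jurkat cells with NFAT-driven β-lactamase reporter and co-expressed M1 receptor, stimulated with carbachol (final 1 uM, ~EC50), compound titration, 5 h at 37 °C. CCF4 loaded 1 h at RT; 460/530 nm ratio gave %activity and AC50.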

Sequence of Cytochrome P450 1A2 (Homo sapiens) (P05177 whole entry, looked up): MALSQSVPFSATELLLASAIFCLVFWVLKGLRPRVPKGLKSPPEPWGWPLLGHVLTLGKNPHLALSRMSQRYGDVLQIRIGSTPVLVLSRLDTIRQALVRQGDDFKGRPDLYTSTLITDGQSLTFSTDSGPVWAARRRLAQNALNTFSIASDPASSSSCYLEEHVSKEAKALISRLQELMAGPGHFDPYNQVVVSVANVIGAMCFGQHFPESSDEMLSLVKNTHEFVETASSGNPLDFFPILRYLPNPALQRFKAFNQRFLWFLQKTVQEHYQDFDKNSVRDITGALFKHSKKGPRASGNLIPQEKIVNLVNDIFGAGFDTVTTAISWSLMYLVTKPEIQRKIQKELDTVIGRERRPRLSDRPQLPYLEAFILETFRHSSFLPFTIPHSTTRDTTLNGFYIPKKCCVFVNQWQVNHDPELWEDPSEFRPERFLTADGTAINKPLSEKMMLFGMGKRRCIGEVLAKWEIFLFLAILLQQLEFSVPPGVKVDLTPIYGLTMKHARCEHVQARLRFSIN

Clc1ccccc1Cl
inactive: Potency [1] > 92 µM | Potency [2] > 92 µM | Potency [3] > 92 µM | Potency [4] > 92 µM | Potency [5] > 92 µM | Potency [6] > 92 µM

ClC=C(Cl)Cl
inactive: Potency [1] > 92 µM | Potency [2] > 92 µM | Potency [3] > 92 µM | Potency [4] > 92 µM | Potency [5] > 92 µM | Potency [6] > 92 µM

O=C1CCO1
inactive: Potency [1] > 92 µM | Potency [2] > 92 µM | Potency [3] > 92 µM | Potency [4] > 92 µM | Potency [5] > 92 µM | Potency [6] > 92 µM

S=C=S
inactive: Potency [1] > 92 µM | Potency [2] > 92 µM | Potency [3] > 92 µM | Potency [4] > 92 µM | Potency [5] > 92 µM | Potency [6] > 92 µM

O=[N+]([O-])c1ccccc1
inactive: Potency [1] > 92 µM | Potency [2] > 92 µM | Potency [3] > 92 µM | Potency [4] > 92 µM | Potency [5] > 92 µM | Potency [6] > 92 µM

CC(C)CCON=O
inactive: Potency [1] > 92 µM | Potency [2] > 92 µM | Potency [3] > 92 µM | Potency [4] > 92 µM | Potency [5] > 92 µM | Potency [6] > 92 µM

[O]=[Cr](=[O])([OH])[O][Cr](=[O])(=[O])[OH]
active: Potency [1] 19.5 µM and 13.4 µM and 4.66 µM | Potency [2] 1.88 µM and 3.05 µM and 549 nM | Potency [3] 30.9 µM and 31.8 µM and 19.2 µM | Potency [4] 12.2 µM and 14.7 µM and 7.52 µM | Potency [5] 4.16 µM and 11.5 µM and 9.77 µM | Potency [6] 19.2 µM and 17.1 µM and 3.88 µM

COc1ccc2c(c1OC)C(=O)OC2C1c2cc3c(cc2CCN1C)OCO3 (configuration not stated)
inactive: Potency [1] > 92 µM | Potency [2] > 92 µM | Potency [3] > 92 µM | Potency [4] > 92 µM | Potency [5] > 92 µM | Potency [6] > 92 µM

C=CCN=C=S
inactive: Potency [1] > 92 µM | Potency [2] > 92 µM | Potency [3] > 92 µM | Potency [4] > 92 µM | Potency [5] > 92 µM | Potency [6] > 92 µM

CCCn1c(=O)c2[nH]c(C3CCCC3)nc2n(CCCOC(=O)c2ccc(S(=O)(=O)F)cc2)c1=O
inactive: Potency [7] | activity change, negative = inhibition [8] -34.5%

O=C(O)C(Cl)(Cl)Cl
inactive: Potency [1] > 92 µM | Potency [2] > 92 µM | Potency [3] > 92 µM | Potency [4] > 92 µM | Potency [5] > 92 µM | Potency [6] > 92 µM
